From paper PMC12136788
Numbering of substitutions follows the chain as printed. Over roughly 5,800 sequences, “enrichment r” has its median near 0.54; the highest 2% begin near 16. The sample holds the highest values, similar sequences and a random draw of the others, so the mix is not that of the screen.

B1: ENSG00000070961:be:win_1201|CDS|ENSG00000070961|bound_else_gene|NA|bound_elsewhere_windowed (ssRNA)
RNA: GGGAGUUCUACAGUCCGACGAUCAAAAGACCAUGGCUUGCUGAGUGCACACCAAUUUAUAUACAAUACUUUGUGAAGUUCUUCAUUAUUGGAGUUACAGUUUUAGUGGUCGCAGUGCCAGAAGGUCUUCCACUUGCAGUCACGCAACAGAGGAUUGAGCAUCA
B2: chr5:150401636:150402250:-|three_prime_utr|ENSG00000019582|control|control|control (ssRNA)
RNA: GGGAGUUCUACAGUCCGACGAUCCUGCUGCCCAAUCUCCAUCUGUCAACAGGGGCGUGAGGUCCCAGGAAGUGGCCAAAAGCUAGACAGAUCCCCGUUCCUGACAUCACAGCAGCCUCCAACACAAGGCUCCAAGACCUAGGCCAACAGAGGAUUGAGCAUCA
B3: chr5:40972473:40972581:+|CDS|ENSG00000112936|unk|FALSE|unique (ssRNA)
RNA: GGGAGUUCUACAGUCCGACGAUCAAAACCUUUCUACACAGUUGGUGAGAAGGUGACUGUUUCCUGUUCAGGUGGCAUGUCCUUAGAAGGUCCUUCAGCAUUUCUCUGUGGCUCCAGCCUUAAGUGGAGUCCUGAGAUGAAGAACAACAGAGGAUUGAGCAUCA
B4: ENSG00000096070:stop:overlap|stop_codon|ENSG00000096070|stop_codon|NA|stop_codon (ssRNA)
RNA: GGGAGUUCUACAGUCCGACGAUCAGAAGGAUCCUGCACACAUCUUCGCAGAACCAGUCAACUUGAGUGAGGUUUUAUAUGUUUAGGUUCCAGAUUACCUGGAAUUCAUAUCCAAGCCAAUGGAUUUUUCUACUAUGAGGCGGACAACAGAGGAUUGAGCAUCA
B5: ENSG00000070961:be:win_4051|3pUTR|ENSG00000070961|bound_else_gene|NA|bound_elsewhere_windowed (ssRNA)
RNA: GGGAGUUCUACAGUCCGACGAUCAUUUCUGCUGUUGGCUGUUAAUAAUUUGGAUUAUUUAUGUUUAUAAAUGAUACAGAUCUGUUUACAAGGUUUGUAGAUACUUUUUUUGUUCCUGUUCAUAGAUGGGAAGCUUCCUUAUAACAACAGAGGAUUGAGCAUCA
B6: chr16:3436009:3436110:-|3pUTR|ENSG00000167981|unk|total|mutant (ssRNA)
RNA: GGGAGUUCUACAGUCCGACGAUCAUUAAAAUGAAGGCUCUUGCUAAAGUUAUUUUAAUUUUGUUUACGCCGUUUCUGACUUUCCGAAGGAGGAGAAUUUAUUUAUAUUUUGCCAGUUCUGCAGACAUAUCCCGGAAAGUAAAUCAACAGAGGAUUGAGCAUCA
B7: chr3:100749155:100750494:-|three_prime_utr|ENSG00000154175|control|control|control (ssRNA)
RNA: GGGAGUUCUACAGUCCGACGAUCUGCCGCAUUCAUUUAAAGCUAUUUUGUUUACUAUGUAUAAAAGUCUACAAUCUAAUUAAUAGCAAUACUAGAUGUUUAUUAUUAGAAAAGAUUGCUGAGAGUAUUUAUCAGGUUUUACAACAACAGAGGAUUGAGCAUCA
B8: chr16:3436009:3436110:-|3pUTR|ENSG00000167981|unk|FALSE|unique (ssRNA)
RNA: B6 RNA with C69U, C70A, C83U, C84A, C131U, C132A
B9: chr15:67202635:67202736:-|3pUTR|ENSG00000103591|msi1|FALSE|unique (ssRNA)
RNA: GGGAGUUCUACAGUCCGACGAUCUGCCAAAAUUGCCCUUAUCAUGUUGGCUGCCUGACUUGUUUAUAGGGUCCCCUUAAUUUUAGUUUUUAGUAGGAGGUUAAGGAGAAAUCUUUUUUUUCCUCAGUAUAUUGUAAGAGAGUGCAACAGAGGAUUGAGCAUCA
B10: chr1:183143318:183143419:+|3pUTR|ENSG00000135862|msi1|FALSE|unique (ssRNA)
RNA: GGGAGUUCUACAGUCCGACGAUCACAUCCUGUGCCAAAGGUAUUGGUCAUUUAGAAUGUCGGUAGCCAUCCAUCAGUGCUUUUAGUUAUUAUGAGUGUAGGACACUGAGCCAUCCGUGGGUCAGGAUGCAAUUAUUUAUAAAACAACAGAGGAUUGAGCAUCA
B11: chr13:42886387:42888493:-|three_prime_utr|ENSG00000133106|control|control|control (ssRNA)
RNA: GGGAGUUCUACAGUCCGACGAUCCAUAUUUAAUCUCUACUGCCAGGGAAAUGCUACAUUAUUUUUCUAAUUGGAAGUAUAAUUAGAGUGAUGUUGGUAGGGUAGAAAAAGAGGGAGUCACUUGAUGCUUUCAGGUUAAUCAGACAACAGAGGAUUGAGCAUCA
B12: chr6:1612588:1612689:+|3pUTR|ENSG00000054598|msi1|FALSE|unique (ssRNA)
RNA: GGGAGUUCUACAGUCCGACGAUCUUUAUUCAUGGACUUGUUUUAAAAUGUAAAUUGCAACAUAGUAAUUUAUUUUUAAUUUGUAGUUGGAUGUCGUGGACCAAACGCCAGAAAGUGUUCCCAAAACCUGACGUUAAAUUGCCUCAACAGAGGAUUGAGCAUCA
B13: chr1:183143318:183143419:+|3pUTR|ENSG00000135862|msi1|total|mutant (ssRNA)
RNA: B10 RNA with U52C, A53C, U63C, A64C, U83C, A84C, U98C, A99C
B14: chr3:46835109:46836203:-|three_prime_utr|ENSG00000160808|control|control|control (ssRNA)
RNA: GGGAGUUCUACAGUCCGACGAUCUGAAGGCACAAGCUGUUCCAGUAUAAUAAAGAAAAUAAUUAAAUUAAGAAAAGUUAUACUAGAAAUAAGAUAUAGGUAUGAUUAUUAUUAAUCAUUAGUUUGUAGUAUUACUUUGUUCUACAACAGAGGAUUGAGCAUCA
B15: chr1:16124349:16124452:-|3pUTR|ENSG00000142627|msi1|FALSE|unique (ssRNA)
RNA: GGGAGUUCUACAGUCCGACGAUCUUUGUUUUGUUGGACAUUUUUUUCGAAUCUUAAUUUAUUAUUUUUUUUAUAUUUAUUGUUAGAAAAUGACUUAUUUCUGCUCUGGAAUAAAGUUGCAGAUGAUUCAAACCGAUCUUGGCUCAACAGAGGAUUGAGCAUCA
B16: chr15:67202635:67202736:-|3pUTR|ENSG00000103591|msi1|total|mutant (ssRNA)
RNA: B9 RNA with U66C, A67C, U83C, A84C, U90C, A91C, U93C, A94C

Each binder was assayed against MSI1 full-length (mouse, UniProt Q61474 1-362) (assay: nsRBNS (natural sequence RNA bind-n-seq); RBNS binding buffer (assumed for nsRBNS): 25 mM Tris pH 7.5, 150 mM KCl, 3 mM MgCl2, 0.01% Triton X-100, 500 ug/ml BSA, 20 U/ml SUPERase-In, 4 C; UNK is unkempt and MSI1 is Musashi-1; names of the RNAs are library labels; protein concentration not given here; high values mean tight binding).
Sequence of MSI1 full-length (Q61474 whole entry): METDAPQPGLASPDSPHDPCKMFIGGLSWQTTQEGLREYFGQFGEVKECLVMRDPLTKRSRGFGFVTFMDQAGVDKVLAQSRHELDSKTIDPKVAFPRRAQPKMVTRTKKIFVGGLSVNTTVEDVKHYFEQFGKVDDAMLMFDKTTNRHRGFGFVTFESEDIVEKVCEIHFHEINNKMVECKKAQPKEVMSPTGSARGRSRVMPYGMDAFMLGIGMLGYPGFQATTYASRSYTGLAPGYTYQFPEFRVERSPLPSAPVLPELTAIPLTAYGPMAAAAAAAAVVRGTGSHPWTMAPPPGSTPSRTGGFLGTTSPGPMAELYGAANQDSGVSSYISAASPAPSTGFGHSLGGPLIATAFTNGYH

Row | Binder | binding signal [enrichment R]
1 | B1 | 1.51
2 | B2 | 0.462
3 | B3 | 0.339
4 | B4 | 0.383
5 | B5 | 1.02
6 | B6 | 0.68
7 | B7 | 4.63
8 | B8 | 19.1
9 | B9 | 32.9
10 | B10 | 34.2
11 | B11 | 0.46
12 | B12 | 0.311
13 | B13 | 0.319
14 | B14 | 24.8
15 | B15 | 4.58
16 | B16 | 0.438
